Common to all, as to test: log2 fold change, soluble protein after heating vs DMSO (PISA); higher = thermal stabilisation; K562 lysate, 10 uM; active = over 0.2 and 3.5 SD of the protein, either way, in both replicates (recomputed)
Compound in one test: C#Cc1cccc(Nc2ncnc3cc(OCCOC)c(OCCOC)cc23)c1 [erlotinib]
Put shortly: (§1)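 Pellets of K562 cells were dounce-homogenised in PBS pH 7.4 with 1 mM MgCl2, and the crude extract was held at 1 mg/mL protein for a 30 min treatment with 10 μM compound. Aliquots were heated for 3 min over 48°C-58°C and pooled before NP-40 was added to 0.5% at 4°C. The supernatant from 21,000xg for 90 min was quantified by TMTpro 16plex LC-MS/MS with channel sums equalised. Values are reported from duplicates as log-two fold change in thermal stability relative to solvent controls.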

Compound in test [1]: C/C(=N\NC(=O)C1=CC(=CC=C1)S(=O)(=O)N2CCOCC2)/C3=C(C=CC(=C3)Cl)O
In short, it runs like this:
as §1

Compound in test [2]: C1=CC(=CC=C1C2=NC3=C(N2)C=C(C=C3)C(=O)N)OC4=CC=C(C=C4)Cl
Put shortly: as §1

Compound in test [3]: C1=CC2=C(C=CC(=C2)/C=C\3/C(=O)NC(=NCC4=CC=CS4)S3)N=C1
In short, it runs like this: as §1

Compound in test [4]: C1=CC2=NC=CN=C2C=C1/C=C/3\C(=O)NC(=O)S3
Put shortly:
as §1

Compound in test [5]: C1=CC=C(C=C1)C2=NC(=C(N2)C3=CC=NC=C3)C4=CC(=C(C=C4)Cl)O
Put shortly:
as §1

Compound in test [6]: C1=CC=C2C(=C1)C3=NNC4=CC=CC(=C43)C2=O
In short, it runs like this: as §1

Compound in the next test: C1COCCN1CCN2C3=CC=CC=C3N=C2NC(=O)C4=CC(=CC=C4)[N+](=O)[O-] [IRAK-1-4 Inhibitor I]
Put shortly:
as §1

Compound in another test: C=CC(=O)N1CCC[C@@H](n2nc(-c3ccc(Oc4ccccc4)cc3)c3c(N)ncnc32)C1 [ibrutinib]
Put shortly:
as §1

Compound in test [7]: CC(=O)c1cnc2ccc(-c3cc(Cl)c(O)c(Cl)c3)nc2c1N[C@H]1CC[C@H](CN(C)C)CC1
Put shortly: as §1

Compound in another test: CC(C)(C)Cn1c(N)nc2ccc(-c3[nH]c(C(C)(C)C)nc3-c3ccc(F)cc3)nc21 [ralimetinib]
Put shortly: as §1

Compound in test [8]: CC(C)(O)CC(=O)NCCn1ccc2ncnc(Nc3ccc(Oc4cccc(C(F)(F)F)c4)c(Cl)c3)c21
In short, it runs like this:
as §1

Compound in test [9]: CC(C)C1=C2N=C(C=C(N2N=C1)NCC3=CC=CC=C3)NCCCCCCN
Put shortly: as §1

Compound in test [10]: CC1=C(C(CC(=O)N1)C2=CC=C(C=C2)C(F)(F)F)C(=O)NC3=C(C=C4C(=C3)C=NN4)F
Put shortly:
as §1

Compound in test [11]: CC1=C(C2=C(C=C1)C(=O)C3=CC=CC=C3N2CCCN)C
In short, it runs like this:
as §1

Compound in test [12]: CC1=C(C=C(C=C1)NC(=O)C2=CC(=CC=C2)C(C)(C)C#N)NC3=CC4=C(C=C3)N=CN(C4=O)C
In short, it runs like this:
as §1

Compound in test [13]: CC1=C(C=C(C=C1)NC(=O)C2=CC(=CC=C2)N(C)C)NC(=O)C3=CC=C(C=C3)O
Put shortly:
as §1

Compound in test [14]: CC1=CC=C(C=C1)SC2=C3C=C(SC3=CN=C2)C(=O)N
In short, it runs like this: as §1

Compound in test [15]: C1CCN(C1)C(=O)NC2=CC=CC(=C2)NC3=NC=C(C(=N3)NCCC4=CN=CN4)Br
In short, it runs like this: as §1

Compound in test [16]: C1CN(CCC1(CC2=CC=C(C=C2)Cl)N)C3=NC=NC4=C3C=CN4
In short, it runs like this: as §1

About 8,800 targets were measured; listed, in parts, are those with a hit and a random draw of the rest. About 0.5% of all pairs of compound and target were hits. A number with no mark means an inactive call.

Chain of UniProt Q9BZ23 (Q9BZ23 whole entry, looked up): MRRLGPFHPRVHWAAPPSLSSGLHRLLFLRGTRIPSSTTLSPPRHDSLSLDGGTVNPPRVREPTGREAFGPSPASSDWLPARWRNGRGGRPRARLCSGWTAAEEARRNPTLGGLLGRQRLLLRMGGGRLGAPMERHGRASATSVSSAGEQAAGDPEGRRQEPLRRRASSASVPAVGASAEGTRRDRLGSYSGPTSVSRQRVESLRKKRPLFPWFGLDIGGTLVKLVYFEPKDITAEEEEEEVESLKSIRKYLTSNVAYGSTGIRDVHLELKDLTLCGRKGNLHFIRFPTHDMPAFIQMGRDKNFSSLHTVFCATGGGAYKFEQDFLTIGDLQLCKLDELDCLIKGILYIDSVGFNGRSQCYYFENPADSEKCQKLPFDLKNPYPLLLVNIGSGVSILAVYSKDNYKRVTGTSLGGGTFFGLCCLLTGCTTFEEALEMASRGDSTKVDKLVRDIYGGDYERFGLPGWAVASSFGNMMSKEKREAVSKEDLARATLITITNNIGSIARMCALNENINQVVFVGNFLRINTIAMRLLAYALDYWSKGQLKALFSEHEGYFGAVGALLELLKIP
Chain of UniProt B2RTY4 (B2RTY4 whole entry, looked up): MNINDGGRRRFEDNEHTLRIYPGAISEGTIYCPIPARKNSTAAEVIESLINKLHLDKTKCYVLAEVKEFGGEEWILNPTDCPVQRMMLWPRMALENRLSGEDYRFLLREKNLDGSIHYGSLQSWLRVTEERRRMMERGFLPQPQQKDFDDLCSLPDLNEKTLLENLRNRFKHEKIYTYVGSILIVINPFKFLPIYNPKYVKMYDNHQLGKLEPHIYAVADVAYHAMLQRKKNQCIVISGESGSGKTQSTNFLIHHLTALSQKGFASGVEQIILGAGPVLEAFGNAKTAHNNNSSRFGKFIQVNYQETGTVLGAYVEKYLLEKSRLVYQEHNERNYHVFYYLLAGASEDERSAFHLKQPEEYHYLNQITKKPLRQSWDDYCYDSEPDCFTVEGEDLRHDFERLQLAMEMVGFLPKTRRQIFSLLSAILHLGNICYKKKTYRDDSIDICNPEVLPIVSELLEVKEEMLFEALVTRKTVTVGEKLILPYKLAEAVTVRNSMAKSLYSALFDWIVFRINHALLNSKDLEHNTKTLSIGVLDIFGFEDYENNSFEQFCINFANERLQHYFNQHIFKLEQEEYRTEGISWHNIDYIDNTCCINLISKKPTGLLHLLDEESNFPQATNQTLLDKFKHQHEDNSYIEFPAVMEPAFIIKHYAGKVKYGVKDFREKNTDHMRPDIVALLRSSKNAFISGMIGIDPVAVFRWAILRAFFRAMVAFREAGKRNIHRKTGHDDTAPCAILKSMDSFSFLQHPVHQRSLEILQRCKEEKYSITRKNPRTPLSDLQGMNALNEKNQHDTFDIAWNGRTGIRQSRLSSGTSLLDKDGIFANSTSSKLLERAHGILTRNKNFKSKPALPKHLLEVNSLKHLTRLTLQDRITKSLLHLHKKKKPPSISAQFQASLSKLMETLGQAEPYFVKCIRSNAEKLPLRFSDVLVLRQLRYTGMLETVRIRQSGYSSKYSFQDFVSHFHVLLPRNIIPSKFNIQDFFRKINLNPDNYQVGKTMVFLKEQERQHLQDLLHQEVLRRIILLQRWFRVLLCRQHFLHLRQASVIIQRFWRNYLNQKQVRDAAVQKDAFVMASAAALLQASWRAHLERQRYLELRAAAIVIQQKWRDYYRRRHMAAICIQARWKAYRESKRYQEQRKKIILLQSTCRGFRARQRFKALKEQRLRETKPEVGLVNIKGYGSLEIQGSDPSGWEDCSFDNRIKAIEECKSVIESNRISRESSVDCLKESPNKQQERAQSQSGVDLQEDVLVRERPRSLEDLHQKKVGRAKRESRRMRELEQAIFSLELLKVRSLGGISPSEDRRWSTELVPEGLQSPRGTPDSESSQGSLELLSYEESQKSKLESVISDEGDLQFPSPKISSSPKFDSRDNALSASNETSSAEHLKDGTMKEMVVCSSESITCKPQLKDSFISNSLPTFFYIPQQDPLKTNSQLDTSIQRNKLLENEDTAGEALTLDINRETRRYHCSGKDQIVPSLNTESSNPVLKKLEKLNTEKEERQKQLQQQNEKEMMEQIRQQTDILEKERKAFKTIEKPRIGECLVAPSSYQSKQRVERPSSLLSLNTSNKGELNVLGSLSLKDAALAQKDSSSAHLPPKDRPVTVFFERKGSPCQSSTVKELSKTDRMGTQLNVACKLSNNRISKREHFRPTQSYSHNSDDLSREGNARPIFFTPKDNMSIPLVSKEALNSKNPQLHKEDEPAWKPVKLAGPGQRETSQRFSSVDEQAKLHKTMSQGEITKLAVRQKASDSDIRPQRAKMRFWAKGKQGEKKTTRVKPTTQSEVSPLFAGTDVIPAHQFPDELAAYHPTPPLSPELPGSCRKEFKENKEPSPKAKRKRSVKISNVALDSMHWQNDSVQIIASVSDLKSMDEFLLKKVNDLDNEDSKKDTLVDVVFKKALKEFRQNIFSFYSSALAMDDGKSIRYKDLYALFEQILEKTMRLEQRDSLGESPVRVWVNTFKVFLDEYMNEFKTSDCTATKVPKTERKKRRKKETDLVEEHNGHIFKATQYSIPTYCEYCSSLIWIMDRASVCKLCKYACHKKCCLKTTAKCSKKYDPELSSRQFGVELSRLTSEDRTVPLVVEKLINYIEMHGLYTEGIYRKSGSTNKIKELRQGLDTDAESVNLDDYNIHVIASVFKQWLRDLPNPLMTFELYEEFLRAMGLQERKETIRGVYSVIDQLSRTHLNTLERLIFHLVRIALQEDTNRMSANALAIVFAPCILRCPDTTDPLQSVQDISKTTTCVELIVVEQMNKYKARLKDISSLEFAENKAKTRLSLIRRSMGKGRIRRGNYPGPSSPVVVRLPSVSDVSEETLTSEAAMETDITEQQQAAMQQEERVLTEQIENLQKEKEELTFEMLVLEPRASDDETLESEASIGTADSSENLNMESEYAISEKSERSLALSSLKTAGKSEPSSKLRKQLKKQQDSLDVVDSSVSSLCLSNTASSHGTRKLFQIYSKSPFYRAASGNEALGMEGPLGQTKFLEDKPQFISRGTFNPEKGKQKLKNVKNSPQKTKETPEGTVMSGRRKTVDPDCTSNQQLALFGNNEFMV
Chain of UniProt P03928 (P03928 whole entry, looked up): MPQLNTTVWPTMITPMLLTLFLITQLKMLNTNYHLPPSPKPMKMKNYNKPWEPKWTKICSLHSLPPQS
Chain of UniProt P04150 (P04150 whole entry, looked up): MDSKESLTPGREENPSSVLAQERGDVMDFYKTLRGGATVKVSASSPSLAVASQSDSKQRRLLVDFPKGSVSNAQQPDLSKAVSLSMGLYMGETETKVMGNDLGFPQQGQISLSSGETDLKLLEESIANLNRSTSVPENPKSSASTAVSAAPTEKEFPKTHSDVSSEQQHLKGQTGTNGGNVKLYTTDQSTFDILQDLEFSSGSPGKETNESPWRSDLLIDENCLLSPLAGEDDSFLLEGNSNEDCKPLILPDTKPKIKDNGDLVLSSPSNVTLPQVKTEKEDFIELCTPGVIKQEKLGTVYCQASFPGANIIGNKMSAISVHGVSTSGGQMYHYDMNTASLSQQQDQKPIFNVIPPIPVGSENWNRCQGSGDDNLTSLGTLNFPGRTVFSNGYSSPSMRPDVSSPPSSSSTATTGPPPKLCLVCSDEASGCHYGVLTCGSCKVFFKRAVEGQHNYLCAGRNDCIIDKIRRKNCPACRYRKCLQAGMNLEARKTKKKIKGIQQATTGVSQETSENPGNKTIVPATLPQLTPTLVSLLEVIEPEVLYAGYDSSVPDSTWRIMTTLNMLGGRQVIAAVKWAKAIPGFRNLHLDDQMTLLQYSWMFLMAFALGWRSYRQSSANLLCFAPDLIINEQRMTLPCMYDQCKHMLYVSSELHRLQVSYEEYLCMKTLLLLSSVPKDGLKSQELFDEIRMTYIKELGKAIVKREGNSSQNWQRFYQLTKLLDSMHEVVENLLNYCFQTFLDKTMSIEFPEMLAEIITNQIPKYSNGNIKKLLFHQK
Chain of UniProt Q8NE18 (Q8NE18 whole entry, looked up): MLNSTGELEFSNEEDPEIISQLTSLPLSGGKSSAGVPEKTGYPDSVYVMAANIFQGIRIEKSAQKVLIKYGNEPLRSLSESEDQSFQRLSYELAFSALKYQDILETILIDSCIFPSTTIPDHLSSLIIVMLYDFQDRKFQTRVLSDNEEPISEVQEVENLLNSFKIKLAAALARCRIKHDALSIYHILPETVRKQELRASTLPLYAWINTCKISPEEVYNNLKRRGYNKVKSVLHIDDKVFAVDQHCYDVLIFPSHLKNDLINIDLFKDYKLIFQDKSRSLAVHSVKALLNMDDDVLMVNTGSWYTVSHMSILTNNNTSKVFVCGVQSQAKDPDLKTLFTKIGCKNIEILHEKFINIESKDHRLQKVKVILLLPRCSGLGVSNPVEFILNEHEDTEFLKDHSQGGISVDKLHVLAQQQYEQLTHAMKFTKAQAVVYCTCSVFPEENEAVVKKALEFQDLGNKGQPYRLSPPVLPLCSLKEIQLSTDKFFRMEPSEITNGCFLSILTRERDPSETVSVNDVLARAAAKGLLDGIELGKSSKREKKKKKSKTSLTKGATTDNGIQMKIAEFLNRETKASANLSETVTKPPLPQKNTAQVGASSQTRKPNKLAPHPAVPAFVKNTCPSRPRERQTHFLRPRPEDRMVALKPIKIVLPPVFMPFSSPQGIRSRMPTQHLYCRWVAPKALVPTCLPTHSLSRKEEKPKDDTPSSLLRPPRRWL

Consider MYO9A isoform 4 (UniProt B2RTY4), for which the log2 fold change is 0.074 in the test with erlotinib; 0.008 in [1]; -0.125 in test [2]; -0.045 in test [3]; 0.153 in test [4]; -0.007 in test [5]. The log2 fold change in test [6] was -0.05; with IRAK-1-4 Inhibitor I it was -0.059; with ibrutinib it was -0.057; in test [7], 0.016; in the test with ralimetinib, 0.022; in test [8], 0.068. Also, the log2 fold change in [9] is 0.03; in test [10] it was -0.031; in test [11], -0.142; in test [12], -0.037; in test [13], 0.043; in test [14] it was -0.005.
For PANK2 (UniProt Q9BZ23), the log2 fold change in test [1] was -0.012; in test [3], -0.019; in test [4], 0.011; in [5] it was -0.078; in test [6], -0.044; in test [15], -0.008. For the same target, the log2 fold change in test [16] was -0.06; in the test with IRAK-1-4 Inhibitor I, 0.14; with ibrutinib, -0.056; in test [7], 0.001; with ralimetinib, -0.069; in test [8], -0.047. The log2 fold change is -0.073 in test [10]; -0.126 in test [11]; -0.046 in [12]; -0.002 in test [13]; 0.023 in test [14].
NUMB isoform 2 (UniProt P49757): the log2 fold change in test [5] was 0.304; in the test with IRAK-1-4 Inhibitor I, 0.021; with ralimetinib, 0.059; in test [8], 0.12; in [10] it was 0.154; in test [11], -0.245. Moreover, in [13], the log2 fold change is -0.062.
As to MT-ATP8 (UniProt P03928), the log2 fold change in the test with erlotinib is 0.069; in test [1], 0.006; in [2], -0.006; in test [3] it was -0.041; in test [4], 0.103; in [5], -0.103. Also, the log2 fold change in test [6] is -0.062; in test [15] it was 0.116; in [16], 0.068; in the test with IRAK-1-4 Inhibitor I it was 0.033; with ibrutinib it was -0.035; in [7] it was -0.052. Besides, the log2 fold change with ralimetinib is 0.005; in [8], -0.109; in [9] it was -0.087; in test [10], -0.082; in [12], 0.153; in test [13], 0.047. Moreover, in [14], the log2 fold change was 0.104.
As to MYO10 (UniProt Q9HD67), the log2 fold change in the test with erlotinib is -0.044; in test [1], -0.13; in [2], 0.19; in test [3] it was 0.017; in test [4], -0.062; in test [5], 0.014. For the same target, the log2 fold change in test [6] was -0.16; with IRAK-1-4 Inhibitor I, 0.102; in the test with ibrutinib, -0.059; with ralimetinib, -0.136; in test [8] it was -0.385; in [9] it was 0.035. In addition, the log2 fold change in test [10] is -0.078; in test [12], -0.001; in [13] it was 0.042.
MYBL2 (UniProt P10244): the log2 fold change with erlotinib was 0.02; in test [1] it was 0.014; in test [2], -0.011; in [3], 0.035; in test [5] it was 0.005; in test [6], 0.078. For the same target, the log2 fold change was -0.013 in test [15]; -0.036 in test [16]; 0.009 in the test with IRAK-1-4 Inhibitor I; 0 with ralimetinib; 0.02 in test [8]; -0.008 in [9]. In addition, the log2 fold change in test [11] is 0.057; in test [12] it was 0.048; in test [13] it was -0.013.
With MYH6 (UniProt P13533), the log2 fold change is 0.107 in the test with erlotinib; 0.08 in test [2]; 0.304 in test [4]; 0.029 in test [5]; -0.049 in test [15]; 0.115 in test [16]. Moreover, the log2 fold change is 0.052 with IRAK-1-4 Inhibitor I; 0.793 (active) with ibrutinib; -0.017 in test [7]; 0.045 with ralimetinib; -0.157 in test [8]; 0.01 in test [9]. For the same target, the log2 fold change was 0.047 in [12], -0.081 in test [13] and -0.172 in test [14].
NR3C1 isoform 3 (UniProt P04150): the log2 fold change with erlotinib is 0.061; in test [1], -0.019; in [2], -0.058; in [3] it was -0.075; in [4], 0.09; in test [5], 0.044. In addition, the log2 fold change in [15] is 0.047; in [16], -0.064; with IRAK-1-4 Inhibitor I it was -0.059; with ibrutinib, -0.168; in test [7] it was -0.019; with ralimetinib it was -0.076. The log2 fold change in [8] was 0.04; in test [9], 0.008; in test [10], -0.031; in [11] it was 0.104; in test [12], 0.024; in [13] it was -0.033. The log2 fold change in [14] was 0.055.
On to NSUN7 (UniProt Q8NE18), for which the log2 fold change with erlotinib was -0.037; in test [1] it was -0.271; in [2] it was 0.019; in test [3], -0.095; in test [4], 0.198; in test [5], -0.031. In addition, the log2 fold change in test [6] was -0.087; in [15], -0.026; in [16], -0.042; with IRAK-1-4 Inhibitor I it was 0.068; with ibrutinib, 0.076; in test [7] it was -0.025. The log2 fold change was 0.168 with ralimetinib; -0.137 in test [8]; 0.042 in [9]; 0.102 in test [12]; -0.009 in test [13]; -0.017 in [14].
Turning to NUDT5 (UniProt C9JYY9), the log2 fold change in the test with erlotinib was 0.098; in test [2], -0.157; in test [15] it was -0.069; in [16], 0.034; in [9], -0.111; in test [10], -0.05.

(Values after the supplement of paper PMC10849652.)
